For seven compounds, Potency results are on record in PubChem BioAssay (NCATS).

Assay [1] is described as follows: Quantitative High-Throughput drug screen in 47 multiple myeloma cell lines against the NCATS MIPE library collection: Delta47_JCRB cell viability assay (AID 1918925; further: nearly all actives have a fitted effect of over 45% in size). Summed up: (§1)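 Viability readout: CellTiter-Glo luminescence following 5 min room-temperature incubation with reagent. Prior exposure: 48 h, 37C, humidified 5% CO2, 500 cells per well.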
Assay [2] is described as follows: Quantitative High-Throughput drug screen in 47 multiple myeloma cell lines against the NCATS MIPE library collection: ARP1_JJKsccF8 cell viability assay (AID 1918928; further: nearly all actives have a fitted effect of over 40% in size). Summed up: (§2)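 ATP readout (CellTiter-Glo), 48 h drug incubation, 37 °C/5% CO2, 500 cells per well; normalisation to DMSO (100%) and media-only (0%) controls.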
A short description of assay [3]: Quantitative High-Throughput drug screen in 47 multiple myeloma cell lines against the NCATS MIPE library collection: INA6_PLB cell viability assay (AID 1918965; further: nearly all actives have a fitted effect of over 55% in size). The gist of the method:
(§3)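 We plated 500 myeloma cells per well, pinned in MIPE 4.0 compounds, and incubated for 48 hours at 37C. ATP was then quantified with CellTiter-Glo, with DMSO and media-only wells defining 100% and 0%.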

A short description of assay [4]: Quantitative High-Throughput drug screen in 47 multiple myeloma cell lines against the NCATS MIPE library collection: JJN3_DSMZ cell viability assay (AID 1918966; further: nearly all actives have a fitted effect of over 50% in size). The gist of the method:
as §1

Assay [5] is described as follows: Quantitative High-Throughput drug screen in 47 multiple myeloma cell lines against the NCATS MIPE library collection: Karpas25_ECACC cell viability assay (AID 1918968; further: nearly all actives have a fitted effect of over 35% in size). The gist of the method:
as §1

Assay [6] can be described thus: Quantitative High-Throughput drug screen in 47 multiple myeloma cell lines against the NCATS MIPE library collection: KMS12BM_JCRB cell viability assay (AID 1918971). Further: nearly all actives have a fitted effect of over 35% in size. Summed up: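 Myeloma cells (500 per well) were exposed to MIPE 4.0 compounds by pin transfer and incubated 48 hours at 37C, 5% CO2. Viability was read as ATP by CellTiter-Glo luminescence, normalised to DMSO (100%) and media-only (0%) wells.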

A short description of assay [7]: Quantitative High-Throughput drug screen in 47 multiple myeloma cell lines against the NCATS MIPE library collection: ARD_JJKsccE7 cell viability assay (AID 1918929). Summed up:
as §1

A short description of assay [8]: Quantitative High-Throughput drug screen in 47 multiple myeloma cell lines against the NCATS MIPE library collection: Karpas620_DSMZ cell viability assay (AID 1918959). Further: nearly all actives have a fitted effect of over 30% in size. The gist of the method: (§4)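 Primary qHTS used for cherry-picking: cells at 500/well, library compounds for 48 h (37C, 5% CO2), luminescent ATP assay.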
Assay [9] is described as follows: Quantitative High-Throughput drug screen in 47 multiple myeloma cell lines against the NCATS MIPE library collection: KMM1_JCRB cell viability assay (AID 1918960). Further: nearly all actives have a fitted effect of over 30% in size. Summed up:
as §2

Assay [10] can be described thus: Quantitative High-Throughput drug screen in 47 multiple myeloma cell lines against the NCATS MIPE library collection: KHM11_PLB cell viability assay (AID 1918962). Further: nearly all actives have a fitted effect of over 35% in size. The gist of the method: as §4
Assay [11] in a line: Quantitative High-Throughput drug screen in 47 multiple myeloma cell lines against the NCATS MIPE library collection: JIM3_ECACC cell viability assay (AID 1918963; further: nearly all actives have a fitted effect of over 35% in size). Summed up:
as §4

The nature of assay [12]: Quantitative High-Throughput drug screen in 47 multiple myeloma cell lines against the NCATS MIPE library collection: H1112_PLB cell viability assay (AID 1918967; further: nearly all actives have a fitted effect of over 30% in size). The gist of the method:
as §1

Assay [13] can be described thus: Quantitative High-Throughput drug screen in 47 multiple myeloma cell lines against the NCATS MIPE library collection: KMS27_JCRB cell viability assay (AID 1918970). Further: nearly all actives have a fitted effect of over 30% in size. Summed up: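 CellTiter-Glo luminescence after 48 h drug exposure at 37 °C; 500 cells/well, 1536-well format, pin-tool compound addition; DMSO = 100%, media-only = 0% viability.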
Assay [14] can be described thus: Quantitative High-Throughput drug screen in 47 multiple myeloma cell lines against the NCATS MIPE library collection: KMS12PE_JCRB cell viability assay (AID 1918972). Further: nearly all actives have a fitted effect of over 30% in size. Summed up: as §3
Assay [15] in a line: Quantitative High-Throughput drug screen in 47 multiple myeloma cell lines against the NCATS MIPE library collection: KMS20_JCRB cell viability assay (AID 1918973). Further: nearly all actives have a fitted effect of over 45% in size. The gist of the method: as §1
A short description of assay [16]: Quantitative High-Throughput drug screen in 47 multiple myeloma cell lines against the NCATS MIPE library collection: JIM1_ECACC cell viability assay (AID 1918964). Summed up: as §1
Assay [17] in a line: Quantitative High-Throughput drug screen in 47 multiple myeloma cell lines against the NCATS MIPE library collection: EJM_DSMZ cell viability assay (AID 1918926; further: nearly all actives have a fitted effect of over 30% in size). Summed up:
as §1

A short description of assay [18]: Quantitative High-Throughput drug screen in 47 multiple myeloma cell lines against the NCATS MIPE library collection: AMO1_DSMZ cell viability assay (AID 1918927; further: nearly all actives have a fitted effect of over 30% in size). The gist of the method:
as §1

Assay [19] in a line: Quantitative High-Throughput drug screen in 47 multiple myeloma cell lines against the NCATS MIPE library collection: Karpas417_ECACC cell viability assay (AID 1918961). As to conditions: Karpas417 myeloma viability, CellTiter-Glo ATP luminescence, 48 h; viability (% of DMSO): at 45.8 µM (top of the series). Summed up: as §3
The nature of assay [20]: Quantitative High-Throughput drug screen in 47 multiple myeloma cell lines against the NCATS MIPE library collection: KMS21BM_JCRB cell viability assay (AID 1918974). As to conditions: ATP luminescence, 48 h; viability: at 45.8 µM (top of the series) unless noted. The gist of the method: as §1

Records with an inconclusive call do not appear. Calls of active or inactive are those of the source. The call rests on the fitted dose curve; in most records, active means well fitted curve in the direction sought with a large enough effect; inconclusive means small, poorly fitted or top-dose-only effect, or another doubt; inactive means no such curve, though single readings can be large; an effect the other way counts as inactive or inconclusive.
Potency means the concentration at half of the fitted maximal effect.

Take `CCOC(=O)C1=C(C)NC2=C(C(=O)CC(C)(C)C2)C1c1ccc(-c2ccccc2)cc1` (centres undefined): the Potency in assay [1] is 14.8 µM (active); in assay [2] it was 23.5 µM (active); in [3], 26.4 µM (active); in assay [4], 18.7 µM (active); in assay [5], 20.9 µM (active); in assay [6], 23.5 µM (active).

In the case of `CCS(=O)(=O)c1cccc(-c2cc(C(=O)NC3CCN(C)CC3)c(C)c3[nH]c4ncc(C)cc4c23)c1`, the Potency in assay [1] was 0.662 µM (active); in [2], 2.09 µM (active); in assay [7], 3.32 µM (active); in [8], 1.66 µM (active); in assay [9] it was 2.96 µM (active); in assay [10], 0.526 µM (active). In addition, the Potency in assay [11] is 0.935 µM (active); in [3], 0.418 µM (active); in assay [4], 1.66 µM (active); in assay [12], 4.69 µM (active); in assay [5], 1.18 µM (active); in assay [13] it was 1.32 µM (active). Also, the Potency in assay [6] is 5.9 µM (active); in [14] it was 3.32 µM (active); in [15], 1.32 µM (active).

For `O=C(Nc1cn[nH]c1-c1nc2ccc(CN3CCOCC3)cc2[nH]1)NC1CC1`, the Potency in assay [1] is 1.48 µM (active); in [2], 4.18 µM (active); in [7], 3.72 µM (active); in assay [8] it was 5.26 µM (active); in assay [9], 2.96 µM (active); in [10], 1.48 µM (active). The Potency was 1.18 µM (active) in [11]; 2.09 µM (active) in assay [16]; 0.148 µM (active) in assay [3]; 1.87 µM (active) in assay [4]; 3.32 µM (active) in assay [12]; 5.9 µM (active) in assay [6]. For the same compound, the Potency in [15] was 2.96 µM (active).

As to `Cc1cccc(C=NNc2cc(N3CCOCC3)nc(OCCc3ccccn3)n2)c1`, the Potency in [1] is 1.32 µM (active); in assay [7], 1.05 µM (active); in assay [8], 0.469 µM (active); in assay [16], 0.935 µM (active); in [3], 14.8 µM (active); in assay [5], 13.2 µM (active). Besides, the Potency was 14.8 µM (active) in assay [6], 0.332 µM (active) in [14] and 6.62 µM (active) in assay [15].

Consider `Cc1nc2cnc3ccc(C#Cc4cccnc4)cc3c2n1-c1ccc(C(C)(C)C#N)cc1`, for which the Potency was 0.0166 µM (active) in [1]; 0.0833 µM (active) in assay [3]; 0.935 µM (active) in [4]; 0.166 µM (active) in assay [12]; 0.0264 µM (active) in [5]. In addition, in assay [9], the Potency entry is “inactive”.

In the case of `Cc1ccc(NC(=O)C2(c3ccc4c(c3)OC(F)(F)O4)CC2)nc1-c1cccc(C(=O)O)c1`, the Potency is 0.0833 µM (active) in [17]; 0.0526 µM (active) in [18]; 0.0264 µM (active) in assay [2]; 0.0469 µM (active) in assay [7]; 0.166 µM (active) in assay [8]; 0.059 µM (active) in assay [9]. For the same compound, the Potency in assay [19] was 0.0469 µM (active); in assay [10] it was 0.0662 µM (active); in assay [11] it was 0.118 µM (active); in assay [16] it was 0.0418 µM (active); in assay [3], 0.0296 µM (active); in [4], 0.148 µM (active). Further, the Potency in assay [12] is 0.118 µM (active); in [5], 0.0332 µM (active); in assay [6], 0.0296 µM (active); in assay [14], 0.0418 µM (active); in assay [20], 0.0469 µM (active).

`COc1cc2c(Oc3ccc4[nH]c(C)cc4c3F)ncnc2cc1OCCCN1CCCC1`: the Potency in assay [1] was 3.32 µM (active); in assay [2], 23.5 µM (active); in assay [8] it was 2.96 µM (active); in assay [9], 2.35 µM (active); in assay [10] it was 4.69 µM (active); in [11] it was 9.35 µM (active). Besides, the Potency was 9.35 µM (active) in [3]; 20.9 µM (active) in [4]; 8.33 µM (active) in assay [12]; 5.9 µM (active) in assay [5]; 29.6 µM (active) in assay [6]; 2.64 µM (active) in assay [14]. The Potency in [15] is 2.96 µM (active).
